# Inconclusive results are not listed. Active and inactive are the calls of the source. Calls follow the shape of the dose curve; as a rule, active = well fitted inhibition curve with a large enough effect; inconclusive = small, poorly fitted or top-dose-only effect, or effect the other way; inactive = flat fitted curve, though single readings scatter. Numbered stars: 1 amine (or outer) side, 2 acyl side, 3 side chain; on linkers, the order of the positions; unused ones are H or OH. Bridge positions count the residues as written; N and C are the ends. Square brackets hold non-standard residues; d marks the D form. Peptide text beside a SMILES is read from it. I, II: the chains in the order shown. Actinocin(9to1) = Cc1c2oc3c(C)ccc(C(=O)[*:1])c3nc-2c(C(=O)[*:2])c(N)c1=O; NMeV = CN[C@H](C(=O)O)C(C)C; Sar = CNCC(=O)O
# Target: ATP-dependent 6-phosphofructokinase (Trypanosoma brucei brucei) (UniProt O15648)
# Sequence (O15648 whole entry, looked up): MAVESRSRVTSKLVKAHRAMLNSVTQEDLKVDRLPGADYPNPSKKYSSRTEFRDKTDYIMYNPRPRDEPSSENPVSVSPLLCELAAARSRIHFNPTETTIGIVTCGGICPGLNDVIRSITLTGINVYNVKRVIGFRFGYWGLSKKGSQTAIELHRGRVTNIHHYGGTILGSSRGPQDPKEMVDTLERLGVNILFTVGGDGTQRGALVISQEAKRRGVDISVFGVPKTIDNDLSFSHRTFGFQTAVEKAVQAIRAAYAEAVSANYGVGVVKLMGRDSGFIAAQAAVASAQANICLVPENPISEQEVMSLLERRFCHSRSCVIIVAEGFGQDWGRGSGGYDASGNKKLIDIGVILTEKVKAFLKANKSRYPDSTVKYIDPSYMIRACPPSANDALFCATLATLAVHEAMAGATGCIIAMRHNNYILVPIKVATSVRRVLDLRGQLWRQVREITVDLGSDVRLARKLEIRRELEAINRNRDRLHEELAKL
# Assay: qHTS Assay to Find Inhibitors of T. brucei phosphofructokinase: hit validation (AID 492961);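 also: luminescence reports ADP formed as PFK phosphorylates fructose-6-phosphate with ATP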
# Conditions: T. brucei PFK, ADP-Glo luminescence; series mostly up to 51.4 µM; activity change, negative = inhibition: at the top concentration
# Outline: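 Percent activity derived from corrected luminescence, normalized between 0x and 1x enzyme controls, then fitted to concentration-response curves. Conditions: 1.25 nM PFK, 0.1 mM ATP, 0.5 mM F6P, 45 min RT.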
# % is scaled to controls: 0 for no effect and ±100 for the full control effect.
SMILES,"activity change, negative = inhibition",outcome
CC1NCCOC1c1ccccc1 (stereo unspecified),4.73% (inactive),–
Cn1c(CCCC(=O)O)nc2cc(N(CCCl)CCCl)ccc21,21.1% (inactive),–
CC(C)CC(N(C)C)C1(c2ccc(Cl)cc2)CCC1 (stereo unspecified),6.03% (inactive),–
CC(C)=CC1C(C(=O)OCc2cccc(Oc3ccccc3)c2)C1(C)C (stereo unspecified),5.22% (inactive),–
C[C@]12C/C(=C/O)C(=O)C[C@@H]1CC[C@@H]1[C@@H]2CC[C@@]2(C)[C@H]1CC[C@]2(C)O,-3.79% (inactive),–
O=[N+]([O-])c1cc([As](=O)(O)O)ccc1O,11.6% [at 24.3 µM] (inactive),–
CCN(CC)CCN1C(=O)CN=C(c2ccccc2F)c2cc(Cl)ccc21,7.22% (inactive),–
O=P1(NCCCl)OCCCN1CCCl (stereo unspecified),6.77% [at 24.3 µM] (inactive),–
CC(C)NCC(O)c1ccccc1Cl (stereo unspecified),-1.08% (inactive),–
CCN(C(C)=O)c1cccc(-c2ccnc3c(C#N)cnn23)c1,-3.62% (inactive),–
N[C@@H](Cc1ccc(N(CCCl)CCCl)cc1)C(=O)O,-11% (inactive),–
C=C1CC[C@@]2(O)[C@H]3Cc4ccc(O)c5c4[C@@]2(CCN3CC2CC2)[C@H]1O5,4.11% (inactive),–
CC(=O)Nc1cc([As](=O)(O)O)ccc1O,-13.1% (inactive),–
"Cc1c2oc3c(C)ccc(C(=O)N[C@@H]4C(=O)N[C@H](C(C)C)C(=O)N5CCC[C@H]5C(=O)N(C)CC(=O)N(C)[C@@H](C(C)C)C(=O)O[C@@H]4C)c3nc-2c(C(=O)N[C@@H]2C(=O)N[C@H](C(C)C)C(=O)N3CCC[C@H]3C(=O)N(C)CC(=O)N(C)[C@@H](C(C)C)C(=O)O[C@@H]2C)c(N)c1=O (I: T[dV]P[Sar][NMeV] / II: T[dV]P[Sar][NMeV]; ester I:1-I:C, II:1-II:C; linker I:N-II:N via Actinocin(9to1))",4.11% (inactive),–
CN1C(=S)CN=C(c2ccccc2)c2cc(Cl)ccc21,9.88% (inactive),–
CCC(C(N)=O)N1CCCC1=O (stereo unspecified),9.05% (inactive),–

SMILES,"activity change, negative = inhibition",outcome
COc1ccc(C(=O)c2c(C)n(CCN3CCOCC3)c3ccccc23)cc1,-7.6% (inactive),–
CCC(COC(=O)c1cc(OC)c(OC)c(OC)c1)(c1ccccc1)N(C)C (stereo unspecified),-0.263% (inactive),–
Oc1cccc2cccnc12,-1.44% (inactive),–
CCN(CC)CCOC(=O)C(O)(c1ccccc1)c1ccccc1,4.3% (inactive),–
C#CCOC(C(=O)OCCN(C)C)(c1ccccc1)c1ccccc1,4.65% (inactive),–
CCOC(=O)C1(c2ccccc2)CCN(CCC(C#N)(c2ccccc2)c2ccccc2)CC1,-8.47% (inactive),–
FC(F)(F)c1cccc(C2=CCN(CCc3ccc4ccccc4c3)CC2)c1,-0.681% (inactive),–
OCCOc1ccccc1,-1.99% (inactive),–
CC1OC(C)OC(C)O1 (stereo unspecified),–,inactive
CCOP(=S)(OCC)Oc1cc(C)nc(C(C)C)n1,-4.38% (inactive),–
CN1CCN(C(=O)O[C@H]2c3nccnc3C(=O)N2c2ccc(Cl)cn2)CC1,-4.46% (inactive),–
CC(C)(C)NCC(O)c1cc(Cl)c(N)c(Cl)c1 (stereo unspecified),14.1% (inactive),–
c1ccc2c(c1)Nc1ccccc1S2,-6.14% (inactive),–
Oc1cc(Cl)ccc1Oc1ccc(Cl)cc1Cl,2.84% (inactive),–
CC[N+]1(C)CCCC(OC(=O)C(O)(c2ccccc2)c2ccccc2)C1 (stereo unspecified),-0.842% (inactive),–

# From PubChem BioAssay (NCATS)
